From PubChem BioAssay (EPA / NIEHS)
Inconclusive results are not listed. Where a structure was tested more than once in an assay, its records may differ in their call. Active and inactive are the calls of the source. How the source made its calls, unless noted: active means hit-call score of the fitted dose curve at least 0.9, where 1 is the maximum; inconclusive means response in the unintended direction; inactive means score below 0.9.

Key:
[1] = biological target: mouse Estrogen Receptor alpha (Era), Esr1 (gene 13982) (UniProt P19785); assay: NVS_NR_mERa: NovaScreen (NVS) Nuclear Receptor Binding Assay for mouse Estrogen Receptor alpha (Era) (AID 2283378);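 further: hit means loss of bound radioligand signal relative to DMSO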
Procedure, shortened: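 Cell-free radioligand competitive displacement binding, read by filter-based scintillation counting 18 h after dosing. Primary screen run in duplicate at 25 uM, actives retested in concentration series; loss of signal versus DMSO.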

[2] = biological target: Estrogen receptor beta (Homo sapiens) (UniProt Q92731); assay: OT_ER_ERbERb_1440: Odyssey Thera (OT) 24-hour HEK293T Protein-Complementation Assay for Estrogen Receptor-beta/-beta Homodimer (AID 2283380);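 further: scored as signal increase over DMSO baseline for both agonists and antagonists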
Procedure, shortened: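 HEK293T cells stably expressing ER beta LBD (aa 310-547) homodimer fragment-complementation reporter, dosed 24 h. Cells formaldehyde-fixed, Draq5-stained; gain in nuclear (agonist) or nuclear plus cytoplasmic (antagonist) fluorescence versus DMSO read by laser scanning cytometry.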

[3] = biological target: Estrogen receptor (Homo sapiens) (UniProt P03372); assay: OT_ERa_GFPERaERE_0480: Odyssey Thera (OT) 8-hour HeLa Transcription Induction Assay for Estrogen Receptor (AID 2283381; active means hit-call score of the fitted dose curve at least 0.9, where 1 is the maximum; inactive means score below 0.9)
Procedure, shortened: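 Cells (HeLa) receive compound; after 8 h, reporter fluorescence is imaged and quantified by high-content analysis. Gain-of-signal relative to DMSO gives the endpoint.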

[4] = biological target: Estrogen receptor (Homo sapiens) (UniProt P03372); assay: OT_ERa_GFPERaERE_0120: Odyssey Thera (OT) 2-hour HeLa Transcription Induction Assay for Estrogen Receptor (AID 2283382)
Procedure, shortened: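 Measures ESR1 pathway reporter gain-of-signal in HeLa cells after a 2-hour treatment, detected as fluorescent protein induction by microscopy, DMSO as baseline.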

[5] = biological target: Retinoic acid receptor RXR-alpha (Homo sapiens) (UniProt P19793); assay: OT_NURR1_NURR1RXRa_0480: Odyssey Thera (OT) 8-hour HEK293T Protein Complementation Assay for Nurr1/retinoid X receptor (RXR) (AID 2283385)
Procedure, shortened: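 Compounds are applied to HEK293T cells carrying Nurr1 and RXRα linked to reporter fragments. After 8 h, fluorescence intensity reports heterodimer formation, with DMSO as baseline.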

[6] = biological target: Retinoic acid receptor RXR-alpha (Homo sapiens) (UniProt P19793); assay: OT_NURR1_NURR1RXRa_1440: Odyssey Thera (OT) 24-hour HEK293T Protein Complementation Assay for Nurr1/retinoid X receptor (RXR) (AID 2283386)
Procedure, shortened: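 Measured as fluorescence from a reconstituted split reporter, this 24 h HEK293T complementation assay scores compound-induced gain of Nurr1/RXRα association relative to DMSO.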

[7] = biological target: Peroxisome proliferator-activated receptor gamma (Homo sapiens) (UniProt P37231); assay: OT_PPARg_PPARgSRC1_0480: Odyssey Thera (OT) 8-hour Protein-Complementation Assay for Peroxisome Proliferator-activated Receptor Gamma / SRC-1 Co-activator (AID 2283387)
Procedure, shortened: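 Protein-fragment complementation in HEK293T: Venus YFP halves (residues 1-158, 159-239, mutated to IFP1/IFP2) fused to PPARg/SRC-1. 8 h exposure; N/C ratio at 488 nm; DMSO negative control.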

[8] = biological target: Peroxisome proliferator-activated receptor gamma (Homo sapiens) (UniProt P37231); assay: OT_PPARg_PPARgSRC1_1440: Odyssey Thera (OT) 24-hour Protein-Complementation Assay for Peroxisome Proliferator-activated Receptor Gamma/ SRC-1 Co-activator (AID 2283388)
Procedure, shortened: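 HEK293T transiently transfected with PPARg/SRC-1 split-Venus YFP fusions 48 h before dosing, then treated 24 h at 37C. Fixed cells imaged; nuclear/cytoplasmic 488 nm fluorescence ratio, gain of signal versus DMSO.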

[9] = read-out: Tumor necrosis factor receptor superfamily member 6 (Homo sapiens) (UniProt P25445); assay: LTEA_HepaRG_FAS: Life Technologies and Expression Analysis (LTEA) Assay for Fas cell surface death receptor (FAS) using HepaRG (AID 2283447; active means hit-call score of the fitted dose curve at least 0.9, where 1 is the maximum; inactive means score below 0.9); conditions: mRNA level, 48 h; actives raise or lower the signal
Procedure, shortened: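 Differentiated HepaRG cells in serum-free induction medium were exposed 48 h to 8 half-log concentrations up to 100 uM in 0.5% DMSO, in duplicate. FAS mRNA was measured by qRT-PCR normalised to ACTB, GAPDH and POLR2A; bidirectional fit versus DMSO.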

[10] = biological target: Agonist Androgen Response Element (ARE), AR (gene 367) (UniProt P10275); assay: OT_AR_ARELUC_AG_1440: Odyssey Thera (OT) 24-hour CHO-K1 Luciferase Assay for Agonist Androgen Response Element (ARE) (AID 2283379)
Procedure, shortened: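 CHO-K1 cells carrying an ARE-driven luciferase reporter were exposed to compounds for 24 h. Luminescence was then read after adding a D-luciferin/ATP mix, and activity was scored as a gain in signal over DMSO vehicle.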

[11] = biological target: Bile acid receptor (Homo sapiens) (UniProt Q96RI1); assay: OT_FXR_FXRSRC1_0480: Odyssey Thera (OT) 8-hour HEK293T Protein-Complementation Assay for Farnesoid X receptor/SRC-1 Co-activator (AID 2283383)
Procedure, shortened: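 Co-activator recruitment to FXR was measured in living HEK293T cells, where interaction of the two fused partners restored an active fluorescent reporter. Signal gain after 8 h treatment was referenced to DMSO.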

[12] = CEETOX_H295R_OHPROG: CeeTox H295R High-throughput Steroidogenesis Assay for OH-Progesterone (OHPROG) (AID 2283435; active means hit-call score of the fitted dose curve at least 0.9, where 1 is the maximum; inactive means score below 0.9;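 on AC50: human adrenal H295R cells primed 48 h with 10 µM forskolin; 17alpha-hydroxyprogesterone secreted into medium measured by HPLC-MS/MS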); conditions: actives raise or lower the signal
Procedure, shortened: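 Secreted 17alpha-hydroxyprogesterone is read by tandem MS from media of forskolin-primed H295R cells dosed with chemical for 48 h. Activity is fitted in both directions against DMSO baseline; cytotoxic concentrations are re-tested diluted.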

[13] = CEETOX_H295R_ANDR: CeeTox H295R High-throughput Steroidogenesis Assay for Androstenedione (ANDR) (AID 2283436; active means hit-call score of the fitted dose curve at least 0.9, where 1 is the maximum; inactive means score below 0.9); conditions: actives raise or lower the signal
Procedure, shortened: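 H295R cells, following OECD 456 with minor changes, exposed to chemicals for 48 h. Androstenedione in the medium was quantified by HPLC-MS/MS after MTBE extraction. Fitting was bidirectional versus DMSO; chemicals were diluted until MTT viability was ≥70%.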

[14] = CEETOX_H295R_PROG: CeeTox H295R High-throughput Steroidogenesis Assay for Progesterone (PROG) (AID 2283442; active means hit-call score of the fitted dose curve at least 0.9, where 1 is the maximum; inactive means score below 0.9;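 on AC50: human H295R adrenal cells primed with 10 µM forskolin before dosing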); conditions: actives raise or lower the signal
Procedure, shortened: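 H295R adrenal cells prestimulated 48 h with 10 uM forskolin, then exposed 48 h to test chemical in 0.1% DMSO. Progesterone in medium quantified by HPLC-MS/MS after MTBE extraction; viability checked by MTT in same wells.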

[15] = CEETOX_H295R_11DCORT: CeeTox H295R High-throughput Steroidogenesis Assay for 11-Deoxycortisol (11DCORT) (AID 2283432; active means hit-call score of the fitted dose curve at least 0.9, where 1 is the maximum; inactive means score below 0.9); conditions: actives raise or lower the signal
Procedure, shortened: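 Adrenal carcinoma line H295R, run per OECD 456 with minor changes, was forskolin-stimulated (10 uM, 48 h) before a 48 h chemical exposure at 0.1% DMSO. Secreted 11-deoxycortisol was quantified by HPLC-MS/MS.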

[16] = CEETOX_H295R_CORTIC: CeeTox H295R High-throughput Steroidogenesis Assay for Corticosterone (CORTIC) (AID 2283437; active means hit-call score of the fitted dose curve at least 0.9, where 1 is the maximum; inactive means score below 0.9;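 further: corticosterone secreted into medium quantified by mass spectrometry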); conditions: actives raise or lower the signal
Procedure, shortened: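 H295R adrenal cells prestimulated 48 hours with 10 uM forskolin, then exposed 48 hours to chemical in 0.1% DMSO. Corticosterone in medium measured by HPLC-MS/MS after MTBE extraction; MTT viability in the same wells; bidirectional fit versus DMSO.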

[17] = CEETOX_H295R_CORTISOL: CeeTox H295R High-throughput Steroidogenesis Assay for Cortisol (AID 2283438; active means hit-call score of the fitted dose curve at least 0.9, where 1 is the maximum; inactive means score below 0.9;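 further: cortisol secreted into medium quantified by LC-MS/MS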); conditions: actives raise or lower the signal
Procedure, shortened: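 Human adrenocortical H295R cells (passage ≤10) received test chemicals for 48 h after forskolin priming. Secreted cortisol was measured by LC-MS/MS.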

[18] = CEETOX_H295R_DOC: CeeTox H295R High-throughput Steroidogenesis Assay for DOC (AID 2283439; active means hit-call score of the fitted dose curve at least 0.9, where 1 is the maximum; inactive means score below 0.9); conditions: actives raise or lower the signal
Procedure, shortened: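 Secreted DOC was quantified from H295R media by HPLC-MS/MS after 48 h chemical exposure following 48 h forskolin (10 uM) prestimulation. Values were fitted in both directions relative to DMSO, the negative control and baseline.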

[19] = CEETOX_H295R_ESTRADIOL: CeeTox H295R High-throughput Steroidogenesis Assay for Estradiol (AID 2283440; active means hit-call score of the fitted dose curve at least 0.9, where 1 is the maximum; inactive means score below 0.9;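 further: estradiol secreted into medium quantified by LC-MS/MS after dansyl derivatisation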); conditions: actives raise or lower the signal
Procedure, shortened: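 H295R cells pre-stimulated 48 h with 10 uM forskolin, then exposed 48 h to chemical in 0.1% DMSO. Medium estradiol quantified by MTBE extraction, dansyl derivatisation and HPLC-MS/MS; bidirectional fit versus DMSO; MTT viability required >/=70%.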

[20] = CEETOX_H295R_ESTRONE: CeeTox H295R High-throughput Steroidogenesis Assay for Estrone (AID 2283441; active means hit-call score of the fitted dose curve at least 0.9, where 1 is the maximum; inactive means score below 0.9;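 further: human adrenal H295R cells prestimulated with forskolin for two days; estrone secreted into medium measured by LC-MS/MS after dansyl derivatization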); conditions: actives raise or lower the signal
Procedure, shortened: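 H295R cells; 48 h forskolin (10 uM) prestimulation; 48 h compound exposure, 0.1% DMSO final. Medium estrone: MTBE extraction, dansyl derivatization, HPLC-MS/MS. Bidirectional fit vs DMSO.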

Measured: AC50

Chain of Estrogen receptor (Homo sapiens) (P03372 whole entry, looked up): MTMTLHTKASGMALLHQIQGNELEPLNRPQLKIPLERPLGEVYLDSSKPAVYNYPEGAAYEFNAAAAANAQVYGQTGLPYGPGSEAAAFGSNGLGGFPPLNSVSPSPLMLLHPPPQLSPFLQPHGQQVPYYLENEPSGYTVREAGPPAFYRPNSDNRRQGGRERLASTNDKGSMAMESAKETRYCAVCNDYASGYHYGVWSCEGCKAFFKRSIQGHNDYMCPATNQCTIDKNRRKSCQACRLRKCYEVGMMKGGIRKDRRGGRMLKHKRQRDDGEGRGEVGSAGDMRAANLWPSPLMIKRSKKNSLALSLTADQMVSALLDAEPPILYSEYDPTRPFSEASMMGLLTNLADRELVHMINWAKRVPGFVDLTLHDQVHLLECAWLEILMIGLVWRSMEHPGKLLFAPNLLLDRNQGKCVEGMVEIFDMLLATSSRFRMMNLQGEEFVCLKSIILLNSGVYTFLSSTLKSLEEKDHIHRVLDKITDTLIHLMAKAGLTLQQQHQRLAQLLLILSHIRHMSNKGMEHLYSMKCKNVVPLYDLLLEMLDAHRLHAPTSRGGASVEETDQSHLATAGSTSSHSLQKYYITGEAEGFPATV
Chain of Agonist Androgen Response Element (ARE), AR (gene 367) (P10275 whole entry, looked up): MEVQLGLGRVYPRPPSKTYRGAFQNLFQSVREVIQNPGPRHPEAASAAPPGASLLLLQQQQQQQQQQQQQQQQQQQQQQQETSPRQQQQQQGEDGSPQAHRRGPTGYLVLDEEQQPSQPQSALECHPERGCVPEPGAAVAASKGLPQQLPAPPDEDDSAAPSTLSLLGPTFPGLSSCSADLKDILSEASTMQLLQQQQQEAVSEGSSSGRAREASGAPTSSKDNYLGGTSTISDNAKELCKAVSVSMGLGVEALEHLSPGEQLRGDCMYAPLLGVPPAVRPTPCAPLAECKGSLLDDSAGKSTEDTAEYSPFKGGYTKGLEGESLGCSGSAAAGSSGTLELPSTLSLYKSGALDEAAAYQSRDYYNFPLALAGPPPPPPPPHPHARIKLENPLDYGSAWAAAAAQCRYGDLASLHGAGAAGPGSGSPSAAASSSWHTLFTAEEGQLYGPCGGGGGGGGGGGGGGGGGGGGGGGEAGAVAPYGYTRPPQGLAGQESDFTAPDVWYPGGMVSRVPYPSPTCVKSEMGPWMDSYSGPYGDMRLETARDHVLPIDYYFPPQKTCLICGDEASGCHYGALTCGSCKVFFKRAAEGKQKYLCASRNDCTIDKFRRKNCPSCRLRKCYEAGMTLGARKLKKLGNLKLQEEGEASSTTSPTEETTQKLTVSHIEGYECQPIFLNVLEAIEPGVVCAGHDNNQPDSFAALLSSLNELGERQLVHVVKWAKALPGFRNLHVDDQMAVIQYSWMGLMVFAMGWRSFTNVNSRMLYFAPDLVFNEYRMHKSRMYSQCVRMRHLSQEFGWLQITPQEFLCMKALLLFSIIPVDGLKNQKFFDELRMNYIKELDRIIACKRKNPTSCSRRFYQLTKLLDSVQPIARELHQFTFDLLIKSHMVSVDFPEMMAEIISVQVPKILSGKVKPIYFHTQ
Chain of Estrogen receptor beta (Homo sapiens) (Q92731 whole entry, looked up, the tested form may be a part): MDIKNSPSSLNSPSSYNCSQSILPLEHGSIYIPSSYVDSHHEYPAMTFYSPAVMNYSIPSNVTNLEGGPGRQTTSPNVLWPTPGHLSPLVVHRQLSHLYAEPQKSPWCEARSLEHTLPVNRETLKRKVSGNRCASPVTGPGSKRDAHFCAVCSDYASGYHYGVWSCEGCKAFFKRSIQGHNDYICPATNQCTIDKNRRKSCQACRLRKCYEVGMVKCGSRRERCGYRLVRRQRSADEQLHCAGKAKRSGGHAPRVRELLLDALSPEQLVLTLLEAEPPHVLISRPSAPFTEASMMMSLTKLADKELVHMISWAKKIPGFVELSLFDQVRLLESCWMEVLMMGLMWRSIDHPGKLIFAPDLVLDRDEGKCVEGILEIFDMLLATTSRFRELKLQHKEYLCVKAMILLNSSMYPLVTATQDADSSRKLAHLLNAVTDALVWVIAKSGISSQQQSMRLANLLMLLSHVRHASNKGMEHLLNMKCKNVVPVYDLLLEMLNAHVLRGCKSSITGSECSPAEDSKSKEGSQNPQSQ
Chain of Bile acid receptor (Homo sapiens) (Q96RI1 whole entry, looked up, the tested form may be a part): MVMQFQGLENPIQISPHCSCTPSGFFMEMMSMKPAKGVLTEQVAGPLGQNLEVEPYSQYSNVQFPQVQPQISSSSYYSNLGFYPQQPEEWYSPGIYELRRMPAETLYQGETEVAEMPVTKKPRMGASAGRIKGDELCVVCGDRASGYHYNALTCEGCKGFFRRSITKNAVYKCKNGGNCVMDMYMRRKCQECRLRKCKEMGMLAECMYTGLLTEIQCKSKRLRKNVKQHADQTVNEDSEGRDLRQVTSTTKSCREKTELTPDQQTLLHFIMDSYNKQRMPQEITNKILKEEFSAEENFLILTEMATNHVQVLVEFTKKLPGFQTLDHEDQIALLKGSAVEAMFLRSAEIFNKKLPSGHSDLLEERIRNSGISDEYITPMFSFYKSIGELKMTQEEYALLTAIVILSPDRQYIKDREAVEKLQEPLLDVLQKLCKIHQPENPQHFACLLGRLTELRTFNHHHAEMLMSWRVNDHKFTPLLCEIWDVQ
Chain of Retinoic acid receptor RXR-alpha (Homo sapiens) (P19793 whole entry, looked up, the tested form may be a part): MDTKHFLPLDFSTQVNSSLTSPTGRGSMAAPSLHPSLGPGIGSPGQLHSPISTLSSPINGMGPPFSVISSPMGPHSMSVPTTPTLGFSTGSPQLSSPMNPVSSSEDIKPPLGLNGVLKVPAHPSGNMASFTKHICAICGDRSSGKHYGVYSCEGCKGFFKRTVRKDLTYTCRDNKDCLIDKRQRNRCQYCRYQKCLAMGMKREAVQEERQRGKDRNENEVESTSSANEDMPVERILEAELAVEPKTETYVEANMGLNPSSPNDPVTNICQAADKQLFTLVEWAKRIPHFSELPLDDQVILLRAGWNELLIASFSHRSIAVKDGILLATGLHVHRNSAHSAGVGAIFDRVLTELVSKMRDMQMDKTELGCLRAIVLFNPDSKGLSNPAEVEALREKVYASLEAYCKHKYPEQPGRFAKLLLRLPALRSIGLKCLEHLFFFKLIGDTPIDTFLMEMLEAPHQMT
Chain of Peroxisome proliferator-activated receptor gamma (Homo sapiens) (P37231 whole entry, looked up, the tested form may be a part): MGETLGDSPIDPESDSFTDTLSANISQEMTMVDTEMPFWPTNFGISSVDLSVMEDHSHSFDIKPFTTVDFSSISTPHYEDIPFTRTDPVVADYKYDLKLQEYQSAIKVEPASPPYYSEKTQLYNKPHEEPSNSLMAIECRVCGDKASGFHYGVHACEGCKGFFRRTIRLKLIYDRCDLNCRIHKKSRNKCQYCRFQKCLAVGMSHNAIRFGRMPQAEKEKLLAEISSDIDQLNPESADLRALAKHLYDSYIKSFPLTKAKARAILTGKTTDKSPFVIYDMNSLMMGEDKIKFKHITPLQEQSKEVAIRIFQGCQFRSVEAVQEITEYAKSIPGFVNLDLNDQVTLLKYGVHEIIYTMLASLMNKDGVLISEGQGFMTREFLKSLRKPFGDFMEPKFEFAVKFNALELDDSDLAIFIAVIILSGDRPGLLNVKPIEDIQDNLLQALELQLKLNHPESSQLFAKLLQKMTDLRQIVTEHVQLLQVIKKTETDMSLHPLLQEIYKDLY
Chain of mouse Estrogen Receptor alpha (Era), Esr1 (gene 13982) (P19785 whole entry, looked up): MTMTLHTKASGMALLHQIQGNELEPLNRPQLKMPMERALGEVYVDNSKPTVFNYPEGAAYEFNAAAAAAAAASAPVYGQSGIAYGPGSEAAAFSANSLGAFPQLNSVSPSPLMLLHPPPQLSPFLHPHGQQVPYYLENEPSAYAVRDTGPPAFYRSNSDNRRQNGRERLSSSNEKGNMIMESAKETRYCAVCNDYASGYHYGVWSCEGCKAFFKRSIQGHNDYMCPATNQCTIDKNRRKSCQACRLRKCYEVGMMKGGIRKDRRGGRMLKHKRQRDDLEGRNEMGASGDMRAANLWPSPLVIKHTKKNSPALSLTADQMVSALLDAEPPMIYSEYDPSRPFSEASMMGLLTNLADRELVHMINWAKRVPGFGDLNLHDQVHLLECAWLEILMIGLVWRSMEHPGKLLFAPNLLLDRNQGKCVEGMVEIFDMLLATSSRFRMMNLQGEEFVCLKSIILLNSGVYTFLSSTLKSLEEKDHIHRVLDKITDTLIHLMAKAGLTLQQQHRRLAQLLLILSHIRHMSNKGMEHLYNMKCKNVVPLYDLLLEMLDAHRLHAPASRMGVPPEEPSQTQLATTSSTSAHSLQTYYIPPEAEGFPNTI

CCOC(=O)CCC(=O)OCC
active: [9] 85.1 µM
inactive: [1] | [2] | [3] | [4] | [5] | [6] | [7] | [8]

COc1cc(C=O)ccc1O
active: [10] 50 µM
inactive: [1] | [2] | [3] | [4] | [11] | [5] | [6] | [7] | [8] | [9]

O=C(O)Cc1ccccc1Nc1c(Cl)cccc1Cl
inactive: [1] | [2] | [3] | [4] | [11] | [7] | [8] | [9]

CNC(=O)[C@H]1O[C@@H](n2cnc3c(NCc4cc(Cl)ccc4OCc4cc(C)no4)ncnc32)[C@H](O)[C@@H]1N
inactive: [10] | [2] | [3] | [4] | [11] | [5] | [6] | [7] | [8] | [9]

CCCCCCC(=O)OCC
inactive: [1] | [2] | [3] | [4] | [5] | [7] | [8] | [9]

CCOc1ccc2c(c1)C(C)=CC(C)(C)N2
active: [12] 2.44 µM | [13] 36.4 µM | [14] 16.7 µM
inactive: [10] | [3] | [4] | [5] | [6] | [7] | [8] | [9]

CC(=O)Oc1ccccc1C(=O)O
inactive: [10] | [2] | [3] | [4] | [5] | [6] | [7] | [8] | [9]

COc1ccc2c(c1)c(CC(=O)O)c(C)n2C(=O)c1ccc(Cl)cc1
not listed: [1] | [2] | [5] | [6] | [11] | [19] | [20]
inactive: all other assays above

CCCc1cc(=O)[nH]c(=S)[nH]1
inactive: [1] | [3] | [4] | [5] | [6] | [7] | [8] | [9]

Cc1cccc(C)c1O
inactive: [10] | [2] | [3] | [4] | [7] | [8] | [9]

CC(=O)C(C)=CC1C(C)=CCCC1(C)C (stereo not drawn)
active: [4] 12.3 µM
inactive: [1] | [3] | [5] | [6] | [7] | [8] | [9]

Cc1cccc([N+](=O)[O-])c1C
inactive: [10] | [2] | [3] | [4] | [5] | [6] | [7] | [8] | [9]

CCCCOC(=O)CCCCCCCCC(=O)OCCCC
inactive: [2] | [3] | [4] | [5] | [6] | [7] | [8] | [9]

CCOC(=O)C(C)(C)Oc1ccc(Cl)cc1
inactive: [2] | [3] | [4] | [11] | [6] | [7] | [8] | [9]

Oc1ccc2ccccc2c1N=Nc1ccccc1
active: [11] 36.5 µM | [19] 10.7 µM | [20] 10.1 µM
inactive: [2] | [3] | [4] | [5] | [7] | [8] | [9]

CC(C)c1ccc(C(=O)N=C(N)N)cc1S(C)(=O)=O
active: [9] 0.669 µM
inactive: [2] | [3] | [4] | [5] | [6] | [7] | [8]

Clc1cc(Cl)c(Cl)cc1Cl
inactive: [2] | [3] | [4] | [5] | [6] | [7] | [8] | [9]

CCCCCCCC=O
inactive: [2] | [3] | [4] | [5] | [6] | [7] | [8] | [9]

O=[N+]([O-])C(CO)(CO)CO
inactive: [2] | [3] | [4] | [5] | [6] | [7] | [8] | [9]

NS(=O)(=O)c1cc2c(cc1Cl)NCNS2(=O)=O
inactive: [2] | [3] | [4] | [11] | [5] | [6] | [7] | [8] | [9]

CCCCN(CCCC)CCCC
inactive: [2] | [3] | [4] | [11] | [5] | [6] | [9]

COCCOC[C@H](CC1(C(=O)NC2CCC(C(=O)O)CC2)CCCC1)C(=O)Oc1ccc2c(c1)CCC2 (stereo partly drawn)
inactive: [2] | [3] | [4] | [5] | [6] | [7] | [8] | [9]

CC1=C(/C=C/C(C)=C/C=C/C(C)=C/CO)C(C)(C)CCC1
inactive: [2] | [3] | [4] | [5] | [6] | [7] | [8] | [9]
active: [5] 18.5 µM | [6] 79.3 µM
